Experimental findings from PubChem BioAssay AID1578 (Sanford-Burnham Center for Chemical Genomics, 2009) are described below.

In all, about 290,000 compounds went through this assay and about 3,000 (1%) were called active. This is one part of a sample in which actives are shown more often than they occur. Values without a mark were called inactive. Rule as the data show it: active = inhibition mostly above about 36% (no sharp cut-off); inactive = mostly below about 34%.

The nature of the assay: inhibition of NOD1-driven NF-kB reporter – cell-based, luminescence, uHTS, primary screen (AID 1578).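 Also: HEK-293T reporter cells stimulated with the NOD1 agonist gamma-tri-DAP.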 To be noted: NOD1-driven NF-kB luciferase reporter cells, at 4 µM, stronger effect = higher value. Background: In a reporter assay the amount or activity of a reporter protein is the signal.
A word on the inhibition: it is the change of the read-out against control, counted positive when it falls. In the case of `CCN(CC)CCNC(CC(=O)Nc1ccc(Cl)cc1Cl)C(=O)O` (stereo unspecified), the inhibition was -7%.

As for `O=C(CCc1ccccc1)c1ccc2c(c1)OCCCO2`, the inhibition was -67.4%.

For `O=C(Nc1ccccc1NC(=O)c1ccc(F)cc1)c1ccc(F)cc1`, the inhibition is 5.1%.

In the case of `CCCC(=O)C1=C(O)C(C(=O)OC)C(C)(C)CC1=Nc1ccc(OC)cc1` (stereo unspecified), the inhibition is -37.1%.

`CCOC(=O)c1cnc(Nc2nc3ccccc3o2)nc1CSC(=S)N(CC)CC`: the inhibition is -23%.

For `CCn1c(CNC(=O)Cc2ccc(OC)cc2)nnc1SCC(=O)Nc1nccs1`, the inhibition was -10.4%.

In the case of `Cc1ccc(/C=C2/Sc3ccccc3N(CC(=O)NCC3CCCO3)C2=O)cc1` (stereo unspecified), the inhibition is -4.1%.

In the case of `Cc1ccc(C)c(S(=O)(=O)N=Nc2c(O)[nH]c3ccccc23)c1`, the inhibition is -24.6%.

Consider `COc1ccc(/C=C/C(=O)c2ccc(C(=O)/C=C/c3ccc(OC)c(OC)c3)cc2)cc1OC`, for which the inhibition was -4.9%.

As for `CC[n+]1c(-c2ccccc2)csc1Nc1c(C)n(C)n(-c2ccccc2)c1=O`, the inhibition is -17.7%.

Take `Cc1cc(C)cc(N(C(C)C(=O)NCCC2=CCCCC2)S(C)(=O)=O)c1` (stereo unspecified): the inhibition is 15%.

With `O=[N+]([O-])c1cc(Cl)c2cccnc2c1O`, the inhibition is -7.9%.

For `O=c1oc2ccccc2cc1-c1cn(-c2ccccc2)c(=S)[nH]1`, the inhibition was 98.5% (active).

For `COc1cccc(CNC(=O)C(C)n2nc(C)n3c(cc4occc43)c2=O)c1` (stereo unspecified), the inhibition was -11.7%.

In the case of `CCCO/N=C1/C(=O)N(c2ccccc2)c2ccccc21`, the inhibition was 6.1%.

For the molecule `CC(C)Cn1c(N)c(C(=O)COC(=O)c2ccc(Cl)cc2)c(=O)n(C)c1=O`, the inhibition was 4.6%.

Regarding `Fc1ccc(-c2cnn3c(-c4cccs4)ccnc23)cc1`, the inhibition was -29%.

With `COc1ccccc1N1CCN(C(=O)CSc2nc3ccccc3nc2N2CCC(C)CC2)CC1`, the inhibition was 58.1% (active).

On to `CCCCOC(=O)c1cccnc1`, for which the inhibition was 9.9%.

Regarding `Cc1cc(N/N=C/c2cccc([N+](=O)[O-])c2)nc(-n2nc(C)cc2C)n1`, the inhibition is -14.5%.

In the case of `CCOC(=O)c1nnc2cc(-c3ccccc3)nn2c1C`, the inhibition was -32.6%.

For `Cc1ccc2occ(/C=N/NC(=O)c3ccccc3Br)c(=O)c2c1`, the inhibition is 29.9%.

With `C/C(=N\N=C(N)N)c1cc(Cl)ccc1Cl`, the inhibition is -23.9%.

With `COc1ccc(Br)cc1C1CC(=O)C(C)C(c2cc(Br)ccc2OC)N1` (stereo unspecified), the inhibition is -12%.

Consider `CCOC(=O)/C(=N/Nc1ccc(OC)cc1)N1CCCc2ccccc21`, for which the inhibition is -9.8%.

As to `COc1nc(OC)nc(N2CCC(C(=O)NCC3CCCCC3)CC2)n1`, the inhibition was -10.9%.

On to `Cc1ccc(/C=C2/SC(=S)N(CCC(=O)N3CCN(c4ccccc4)CC3)C2=O)cc1`, for which the inhibition is 5.7%.

`CC(C)c1ccccc1NC(=O)COC(=O)c1cccnc1`: the inhibition is -18.3%.

With `Cc1cccc(N(CC(=O)NC2CCCCC2)C(=O)CCCC(=O)Nc2ccccn2)c1`, the inhibition was -26.2%.

`CCn1c2c(c3cc(Br)ccc31)CCC/C2=N\O`: the inhibition is 15.3%.

In the case of `CCOc1c(Cl)cc(CNc2nnnn2C)cc1OC`, the inhibition is -41.1%.

On to `O=C(NCc1ccc2c(c1)OCO2)c1cc2ccccc2oc1=O`, for which the inhibition is 11.3%.

For `CCOC(=O)c1ccccc1NC(=O)c1cn(-c2ccc(C)c(C)c2)c(=O)c2ccccc12`, the inhibition was 48%.

On to `Cc1ccccc1SCC(=O)N/N=C/c1ccc(F)cc1`, for which the inhibition was 4.1%.

For `CCC(=O)Nc1nc2c(s1)COc1ccccc1-2`, the inhibition was 8.2%.

As to `Cc1ccc(C(=O)N2CCOCC2)cc1S(=O)(=O)N1CCCCC1`, the inhibition is -11.7%.

For the molecule `CC1CCN(S(=O)(=O)c2ccc3c(c2)NC(=O)CS3)CC1`, the inhibition was -43.2%.

As for `Cc1cc(/C=C2/SC(=S)N(c3ccc([N+](=O)[O-])cc3)C2=O)c(C)n1-c1cccnc1`, the inhibition was 74.8% (active).

With `CCOc1ccc(/C=C/C(O)=C2/C(=O)NC3(C)CC2c2ccccc2O3)cc1OC` (stereo unspecified), the inhibition is 46.7%.

As for `Cc1ccccc1-n1c(SCc2csc(Nc3ccccc3)n2)nnc1-c1cccnc1`, the inhibition was -18.5%.

`CC(C1CC1)N(Cc1ccccc1)C(=O)NC(=O)c1ccc(F)cc1` (stereo unspecified): the inhibition was -23.2%.

Turning to `CCn1c(=O)c(C(=O)CC#N)c(N)n(Cc2ccccc2)c1=O`, the inhibition was -11.1%.

For `CC1CC(NC(=O)c2ncn[nH]2)CC(C)(C)C1` (stereo unspecified), the inhibition is 84.5% (active).

In the case of `CCN(CC)C(=O)CSc1n[nH]c(=S)n1N`, the inhibition was -12.5%.

In the case of `CCCC1C(C#N)=C(N)Oc2n[nH]c(C(C)(C)C)c21` (stereo unspecified), the inhibition was -47.4%.

With `CNCCCOc1ccc(C)cc1Br`, the inhibition was 13.5%.

Take `Cc1ccc(NC(=O)c2ccccc2N(C)S(=O)(=O)c2ccccc2)c(C)c1`: the inhibition was -8.8%.

Regarding `COC(=O)C1=C(C)NC(C)=C(C(=O)OC)C1c1ccco1`, the inhibition is -5.8%.

On to `CCCCNc1ccc(C(CC(N)=O)NC(=O)Cc2ccc(Br)cc2)cc1[N+](=O)[O-]` (stereo unspecified), for which the inhibition is -9.3%.

As for `O=C(NC1CCCCC1)C1CCN(c2ncccn2)CC1`, the inhibition is -38.7%.

Consider `N#Cc1cc(-c2ccccc2)oc1/N=C/c1ccccc1O`, for which the inhibition is 49.6% (active).

`CCN(CC)c1ccc(C(=O)NC(=S)N2CCN(Cc3ccc4c(c3)OCO4)CC2)cc1`: the inhibition is -0.4%.

`O=C(CSc1nc2ccccc2s1)Nc1ccc2c(c1)OCO2`: the inhibition is 12.2%.

In the case of `O=C(CNS(=O)(=O)c1cccc2nsnc12)NCc1ccc(Cl)cc1`, the inhibition is 47.4% (active).

Consider `Cc1cc(C)cc(NC(=O)c2ccc(CN3CCc4ccccc4C3)cc2)c1`, for which the inhibition is 39.1%.

For `COc1ccc(-c2cc(C(=O)N/N=C(\C)c3ccco3)c3ccccc3n2)c(OC)c1`, the inhibition is -42.5%.

Regarding `Cc1c(OCC(=O)NCCCn2ccnc2)ccc2c3c(c(=O)oc12)CCC3`, the inhibition is -17.1%.

For the molecule `CCCCCCCCOC(=O)C(NC(=O)CCC(=O)Nc1ccc(S(N)(=O)=O)cc1)C(O)c1ccccc1` (stereo unspecified), the inhibition was -2.4%.

Consider `COc1ccc(C(=O)CSc2cc(C)nc(SCC(=O)c3ccc(C)cc3)n2)cc1`, for which the inhibition is 63.1% (active).

Take `O=Cc1ccc(N2CCCC2)c([N+](=O)[O-])c1`: the inhibition is -40.9%.

In the case of `Cc1ccc2cccc(OCc3ccccc3)c2n1`, the inhibition is -0.7%.
